Here are results for 40 compounds from PubChem BioAssay (NCI).

Compounds without any hit were thinned out: in the full panel of roughly 83,000, 20% have a hit.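 Cells were grown in 96-well plates and exposed to the test compound at a single concentration for 48 hours; results are reported as percent growth, with values below 10 considered active.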 Values without a mark were called inactive. Active and inactive are the calls of the source.

The assay concerns HL-60(TB) leukemia. As to the kind of experiment: NCI-60 one-dose screen, 48 h (100 = growth as untreated, 0 = no growth, -100 = all killed). The settings on record: 10 µM unless noted.
Regarding `COc1ccc(Cl)cc1Nc1nc(C(F)(F)F)ccc1C(=O)N/N=C/c1ccccc1Cl`, the growth was -11.3% (active). To `O=C1Nc2ccc(Cl)cc2/C1=C\c1c(-c2ccc(F)cc2)nc2ccccn12` belongs -37.7% (active); to `CCN1C(=O)N(CC)C2C1NN=c1s/c(=C\c3ccc[nH]3)c(=O)n12` (stereo not given), -48% (active).

As for `COc1cc(/C=C/C(=O)CC(=O)/C=C/c2ccc(OC(=O)C3C4CC5CC(C4)CC3C5)c(OC)c2)ccc1OC(=O)C1C2CC3CC(C2)CC1C3` (stereo not given), the growth was 94%.

Consider `CCCCCCC(=O)C(C)C`, for which the growth is 101%. For the compound `O=C1/C(=C/c2cccc([N+](=O)[O-])c2)COc2ccc(O)cc21`, the growth is 15.3%. The result for `c1cncc(-c2nc3ccccc3[nH]2)c1` reads 94.8%. As to `O=C(OCc1ccc2c(Cl)cc(Cl)c(O)c2n1)N1CCNCC1`, the growth is 64.5%. To `COc1ccc(CNc2c3ccccc3nc3ccccc23)cc1F` belongs 12.9%.

With `Cc1cc(N(CCNc2ccnc3cc(Cl)ccc23)Cc2ccc3c(c2)OCO3)nc(N2CCCC2)n1`, the growth is -61.9% (active). Regarding `O=S(=O)(NCCNc1cc(-c2cn(-c3ccccc3)nc2-c2ccccc2)ccn1)c1cccc2ccccc12`, the growth was 36.4%. The result for `Nc1nc(Nc2ccccc2)n[nH]1` reads 97.7%; that for `CC(C)(C)C(=O)OCOP(=O)(OCOC(=O)C(C)(C)C)C1CCCN(OC(=O)c2ccccc2)C1=O` (stereo not given), 35.1%; that for `NCCNc1ccc2cc(-c3nc4ccccc4[nH]3)c(=O)oc2c1`, 80.1%. Consider `CC(C(=O)O)n1c(O)c(C=Nc2cccnc2)sc1=S` (stereo not given), for which the growth was 82.3%. Regarding `O=S(=O)(Nc1cc(Sc2cccc3cccnc23)c(O)c2ccccc12)c1ccccc1`, the growth is -21% (active).

With `COc1ccc(/C=C/c2nc3ccccc3c(=O)n2-c2ccc(C#Cc3ccc(C(C)(C)C)cc3)cc2C)c(OC)c1`, the growth was 67.4%.

For `COc1ccc(-c2n/c(=C\c3c(O)[nH]c4ccccc34)cc3c2=Nc2ccccc2-3)cc1`, the growth is -19.1% (active). The result for `COc1cccc2c1C(=O)c1c(O)c3c(c(O)c1C2=O)C[C@@](O)(C(=O)COC(=O)c1ccccc1)C[C@@H]3OC1CC(N)C(O)C(C)O1` (stereo not given in full) reads -74.8% (active); that for `COc1ccc(/C=N/NC(=O)c2ccc(S(C)(=O)=O)cc2)cc1OC`, 54.1%. As for `N=c1c2c(=N)n3c(nc2nc2n1-c1ccccc1Sc1ccccc1-2)sc1cc(Cl)ccc13`, the growth was 50.3%.

With `C=CCn1c(SCC(=O)Nc2ccc(C(=O)/C=C/c3cc(OC)c(OC)c(OC)c3)cc2)nnc1-c1ccc(Cl)cc1`, the growth was 12.3%. The result for `COc1ccc(Nc2ncc(I)c(NCCCNC(=O)C3CCC3)n2)cc1` reads -37.6% (active); that for `Cc1cc(-c2ccc(N(C)C)cc2)c2sc(=O)[nH]c2n1`, 14.3%; that for `CC(Br)c1nc2ccccc2cc1C(N)=O` (stereo not given), 104%. The result for `CCCCCCNC(=O)Oc1ccc(/C(=C(/CC)Cc2ccccc2)c2ccc(OCCN3CCCCC3)cc2)cc1` reads 75.1%; that for `C#CCOC(=O)/C=C/c1cn(-c2ccccc2)nc1-c1ccc(OC)cc1`, 110%. The result for `Cn1ccnc1C(=O)/C=C/c1ccc(C(=O)Nc2ccc(Cl)cc2)cc1` reads -16.9% (active); that for `COc1ccc(NC(=O)/C=C/c2ccc(NC(=O)N3CCCC3)cc2)cn1`, 102%. Take `CC/C(=C(/c1ccc(Cl)cc1)c1ccc(OCCN(C)C)cc1)c1ccc(Cl)cc1`: the growth is 64.9%. To `CN1CCCN(C(c2ccccc2)c2ccc(Cl)cc2)CC1` (stereo not given) belongs 93.5%. Take `COc1cc2c(=O)n(CCN)c3c4cc5c(cc4ccc3c2cc1OC)OCO5`: the growth was -64.9% (active). The result for `CCc1ccc(Cc2cnc(NC(=O)c3cc(C)oc3C)s2)cc1` reads -21.3% (active); that for `COc1cc(Nc2cc(C)nc(N3CCN(c4ccnc5cc(Cl)ccc45)CC3)n2)cc(OC)c1`, -6.44% (active); that for `C/C(=C\CCc1ccoc1)CC/C=C(\C)CCCN1CCOCC1`, 35.5%.

In the case of `O=c1[nH]nc(-c2ccc(Br)cc2)cc1Cc1ccc(O)cc1`, the growth was 85.4%.

For `CC(=O)Cc1ccccn1`, the growth was 85.4%.

As to `C#C[C@]1(O)CC[C@H]2[C@@H]3CC=C4c5sc(Nc6ccccc6)nc5CC[C@]4(C)[C@H]3CC[C@@]21C`, the growth is 7.59% (active). To `Cc1nc2sc(C(=O)Nc3ccc(Cl)cc3)c(N)c2cc1C(O)c1ccccc1` (stereo not given) belongs 2.56% (active); to `CCC(C)(C)C1CCC(O)CC1` (stereo not given), 83.8%.
